The first assay has as its target UBA3. As to the kind of experiment: pooled miR-30 sensor sort-seq; sequence = guide strand. As to conditions: shRNA.
Take TTAAAATCTTGAATCTTGTTGA: the sensor-assay potency score (higher = more potent) turned out to be 0.888.

As for TATATTGTGATGCTCTCTCTAG, the sensor-assay potency score (higher = more potent) is -0.466.

For the sequence ATCTACATCATTAAACACCAAG, the sensor-assay potency score (higher = more potent) was -1.38.

Sequence TTGCAGAGAAGCACTATTGGTT returned a sensor-assay potency score (higher = more potent) of -0.184.

Sequence TTGTCGATAGAAAGTGTCGTTA had a sensor-assay potency score (higher = more potent) of -0.471.

In the case of TTACATACTCAATACAGTGTTC, the sensor-assay potency score (higher = more potent) was -0.397.

Turning to TTGGATCTAAGACACCATCTTC, the sensor-assay potency score (higher = more potent) was 0.0215.

For another assay, the target named is UBE2F. The description is as above. To be noted: shRNA.
In turn, TTTGAGACCATCGTCACGCTTC had a sensor-assay potency score (higher = more potent) of 0.155.

Turning to TAGCTGAAAACAATGAAGCTTG, the sensor-assay potency score (higher = more potent) is -0.377.

Turning to TTAACAAGCAATTTGTCTCTCA, the sensor-assay potency score (higher = more potent) is -0.236.

TTCTGCAGCTTCAATATTCAGT: the sensor-assay potency score (higher = more potent) was -0.23.

Regarding AACTGTAACACAGTCCATGGGC, the sensor-assay potency score (higher = more potent) was -0.0499.

Turning to TTCTCCATCTACAATGAGCAGT, the sensor-assay potency score (higher = more potent) is -0.914.

TTTAACAAGCAATTTGTCTCTC came in with a sensor-assay potency score (higher = more potent) of 0.519.

With TTTATTCCGGAAGTCCTCCTTG, the sensor-assay potency score (higher = more potent) is -0.121.

Sequence TAGTCATCCACTTTATTCCGGA came in with a sensor-assay potency score (higher = more potent) of -0.0909.

TTTGTCTCTCACAGAAACCCTC displayed a sensor-assay potency score (higher = more potent) of -0.658.

The sequence TTCAAGTTCTGCAACCTCTTTA had a sensor-assay potency score (higher = more potent) of 0.721.

On to ACAAACTGTAACACAGTCCATG, for which the sensor-assay potency score (higher = more potent) is -1.41.

A further assay addresses UBTD2. The description is as above. To be noted: shRNA.
TAACCTGTACAACATAGTCCTT had a sensor-assay potency score (higher = more potent) of -0.877.

The sequence TCGAACTTCATTTTGTCAGTGA had a sensor-assay potency score (higher = more potent) of 0.607.

As for TACAACATAGTCCTTTGGGATC, the sensor-assay potency score (higher = more potent) was -1.63.

Take TATGTTTGCACCATCAATGATT: the sensor-assay potency score (higher = more potent) was -0.561.

Consider TGTGCTGCGAACCACAAGCTTG, for which the sensor-assay potency score (higher = more potent) was -1.41.

As for TACACTGGAAGCTGATATCTGT, the sensor-assay potency score (higher = more potent) came to 0.00464.

Sequence TGGAATACTGTGTCTGTGCTGC had a sensor-assay potency score (higher = more potent) of -0.0459.

TTCATAGGGAATTTAGAGCAGT yielded a sensor-assay potency score (higher = more potent) of -0.206.

On to TCTTGCTGCGTAGTTGTCCATC, for which the sensor-assay potency score (higher = more potent) was -1.04.

In the case of AAAACCACCGCTGACTACCTGG, the sensor-assay potency score (higher = more potent) is -0.559.

AACCTGTACAACATAGTCCTTT had a sensor-assay potency score (higher = more potent) of 0.105.

For the sequence TATGTCGCTCTTTTCCTCTATC, the sensor-assay potency score (higher = more potent) was -0.749.

The target of another assay is UBXN2A. Described as above. To be noted: shRNA.
As for ATAACTTCTGAAATCGTCGTTG, the sensor-assay potency score (higher = more potent) came out at 0.446.

As to TTTTATATTTACATCTACCTGT, the sensor-assay potency score (higher = more potent) came out at 0.256.

Sequence TTAATATATCTTGATAACTGGT registered a sensor-assay potency score (higher = more potent) of -0.45.

TTAAATTTCTGGACAATCCTTT came in with a sensor-assay potency score (higher = more potent) of 0.433.

Consider TACATCTACCTGTTTCTTCTGT, for which the sensor-assay potency score (higher = more potent) worked out at 0.409.

Sequence TTCTTTATCAAAAATTCCCTGT returned a sensor-assay potency score (higher = more potent) of -0.0297.

TTGATTGTTGATTATTACCAAG: the sensor-assay potency score (higher = more potent) is -1.29.

In the case of TAATATATCTTGATAACTGGTA, the sensor-assay potency score (higher = more potent) was 0.173.

For TAACTTCTGAAATCGTCGTTGA, the sensor-assay potency score (higher = more potent) turned out to be 0.784.
Further: reference of the scale not given here.
